Experimental data reported in ChEMBL document CHEMBL4513216, “Probing the Open Global Health Chemical Diversity Library for Multistage-Active Starting Points for Next-Generation Antimalarials” (ACS Infect Dis, 2020).
In all, about 69,000 compounds went through this assay and about 8,600 (12%) showed an effect of 50% or more. Only a selection was taken, and strong results are over-represented in it overall.

Test system: Plasmodium berghei
Assay: Screen against P. berghei liver stage (PbLuc), transformed with Luciferase, at 10uM
Assay type: functional, HepG2
Settings: tested at 10 uM

| Compound | INHIBITION [%] |
| --- | --- |
| CCS(=O)(=O)N1Cc2ncn(CC3CC3)c2C(COC)C1 (stereo not given) | 11.5 |
| CC(C)n1ccc(CN2CCOC(CNc3cccnn3)C2)n1 (stereo not given) | -31.5 |
| Cc1cc(C)n(C2CN(CC(O)c3ccc(C(F)(F)F)cc3)C2)n1 (stereo not given) | -24.2 |
| CC(C)C[C@H](N)COc1cccc(F)c1Oc1cccc(Cl)c1 | 83.3 |
| COc1c(CNCCC(=O)NC2CCCCC2)c(C(C)C)nn1C | -7.81 |
| c1csc(-c2nc(CN3CCCCC3Cn3cccn3)co2)c1 (stereo not given) | 11.5 |
| c1cc2nccc(CC3CCCN(C4CCOCC4)CC3)c2cn1 (stereo not given) | 15.9 |
| Cc1ccc2c(n1)N(CCN(C)C)CCN(C(=O)c1ccoc1)C2 | 48.6 |
| CC(=O)Nc1nc(C(=O)N2CCCC2Cn2cccn2)cs1 (stereo not given) | 37.3 |
| O=C(NCCCn1nc2ccccn2c1=O)NCC(C1CC1)C1CC1 | -20 |
| c1cncc(-c2ccc3c(c2)CCC32CCN(Cc3nccs3)CC2)c1 | 57.1 |
| O=C(c1ccccn1)C1CCCN(c2nccc(CCC(F)(F)F)n2)C1 (stereo not given) | 35.1 |
| COCC(=O)N1CCC(=O)N(C2CCCC2)Cc2ccccc21 | -20.1 |
| CC(C)N1CCc2ncn(C(C)C)c2C1C(=O)NCCN1CCCC1 (stereo not given) | 30.5 |
| CCc1ncc(C(=O)NC(C)(C)C(=O)OC)s1 | 40.6 |
| CN1CCCC(CCCc2cccnc2)(C(N)=O)C1 (stereo not given) | 50.1 |
| CN(C)C(=O)CN1CCC2(COCc3cnc(-c4cccnc4)nc32)C1 (stereo not given) | 69.3 |
| CC(=O)Nc1ccc2c(c1)CN(C(=O)c1ccco1)CC2 | 55.7 |
| CCCc1noc(CN2CCCC2c2c(C)nn(C)c2OC)n1 (stereo not given) | 42.9 |
| CCOCCC1(CNC(=O)c2ccc(C)nc2)CCCC1 | -30.6 |
| Cc1csc(C(C)(C)NCc2ncc(-c3ccc(F)cc3)o2)n1 | -46.4 |
| CCNC(=O)[C@@H]1C[C@H](N)CN1Cc1ccc(-c2ccccc2C#N)o1 | 47.1 |
| CN1C(=O)[C@@H]2CC[C@H]1CN(C(=O)c1csc(Cc3ccccc3)n1)C2 | 35.3 |
| Cc1nc2n(n1)CC(NCc1cc(Cl)c3c(c1)OCCO3)CC2 (stereo not given) | 13.6 |
| Cc1cc2ccncc2n1CC1(O)CCN(C(=O)c2ccccn2)CC1 | 18.3 |
| Cc1ccc(CN2CC[C@H]3OCC[C@@H](c4nc(C)no4)[C@H]3C2)cc1 | 36.4 |
| CN(C)CCN1CCOCC2(CCCN(C(=O)c3cccc(O)c3)C2)C1 (stereo not given) | 4.61 |

| Compound | INHIBITION [%] |
| --- | --- |
| NC(=O)CC1CCN(C(=O)CCOc2ccc(Cl)cc2)CC1 | 23.2 |
| CC(=O)c1ccc(-n2ccc3nc(N4CCCC4)ncc3c2=O)cc1 | -82.2 |
| O=C1Nc2ccccc2/C1=C1\CCCN1 | 43.4 |
| Cc1n[nH]c(C)c1-c1cc(-c2cc[nH]c2)nc(N)c1C#N | 28 |
| Cc1cccc(C(=O)N2C[C@@H]3CC[C@H](Oc4cccc(F)c4)[C@@H]3C2)n1 | 25.6 |
| NC(=O)CCN(CC(=O)NCc1cccs1)c1ccc(F)cc1 | 47.3 |
| OC(COCc1ccccc1)CSc1nnc(C2CC2)n1C1CC1 (stereo not given) | 52.8 |
| Cc1nc(C#N)c(N2CCC(c3nc(-c4ccccc4)no3)CC2)o1 | 57.6 |
| CCN(CC)C(=O)c1cccc(Cn2nc(C)cc2C)c1 | 10.5 |
| COc1cccc(Cn2ncnc2CCC(C)N2CCN(C)CC2)c1 (stereo not given) | 72 |
| CCCc1noc(-c2ccc(-n3ncc(C(=O)O)c3C)nc2)n1 | 7.92 |
| COCCCn1ccc(NS(=O)(=O)c2cc(F)c(C)cc2F)n1 | 23.1 |
| CCOC(=O)[C@]12CCCN(Cc3ccco3)C[C@H]1CN(CCN(C)C)C2 | -0.182 |
| CCc1noc(CN(C)Cc2ccc(N3CCCCC3)cc2)n1 | 61.8 |
| CCC(C)Nc1ccc(-c2nc(-c3cccc(OC)c3OC)no2)cn1 (stereo not given) | 33.9 |
| Cc1nn(C)c(C)c1C1CCCN1C(=O)c1ccnc(N(C)C)c1 (stereo not given) | -4.16 |
| Cc1nccn1-c1ccc(N2CCC(N[C@H](C)C(C)C)CC2)cc1 | 43 |
| CC(C)(C)n1ncc2c1NC(=O)CC2c1ccc(C#N)cc1 (stereo not given) | -1.04 |
| COc1ccc(CN2CC3(CCNCC3)CCC2=O)c(F)c1F | 22.9 |
| CCc1cc(N2CCC(NCc3ccc(C)o3)CC2)ncn1 | -24.9 |
| CN(C)C(=O)c1noc2c1CN(C(=O)CCCN1CCCCC1)CC2 | 41.5 |
| CCc1ccc2c(c1)C(CCNC(=O)CSC(F)(F)F)C(=O)N2 (stereo not given) | 40.6 |
| CC(=O)N1CCC(c2nc3ccc(-c4ccnn4C)cn3n2)CC1 | 38.2 |
| CC(C)c1nn(C)c(N2CCOCC2)c1CNCc1nncn1C | -18.9 |
| CC(C)(C)c1n[nH]cc1CNC1CCC(OCC(F)(F)F)CC1 (stereo not given) | -18.5 |
| Cc1cccc(C(=O)NC(C(=O)NCc2ccc(O)nc2)C(C)C)c1 (stereo not given) | 28.7 |
| CCn1nc(C)c(CNC(=O)C2COc3ccccc3C2)c1C (stereo not given) | 15.9 |

| Compound | INHIBITION [%] |
| --- | --- |
| c1cc(CC2CCCNC2)nc(NCCc2cnccn2)c1 (stereo not given) | 32.3 |
| CCCN1CCC(c2nc3ccc(-c4cccc(OC)c4)cn3n2)CC1 | 82.9 |
| CNC(=O)c1ccc(CN(C)c2ccc(C(F)(F)F)cn2)cc1 | 58.3 |
| NC(=O)C1CCN(C(=O)c2ccn(-c3ccc(F)cc3)n2)C1 (stereo not given) | 16.1 |
| COC(=O)c1cccc(C(=O)N(C)Cc2ccsc2)c1 | 13.8 |
| Cc1nc(C)n(CC2CN(CCOc3cccc(C#N)c3)CCO2)n1 (stereo not given) | -5.07 |
| Cc1ncc2c(c1CNC(=O)C1(C)CCCO1)CCNC2 (stereo not given) | 56.3 |
| O=C(c1ncoc1C1CC1)N1CCCN(CCCc2ccccc2)CC1 | 83.9 |
| Cn1nnc2c1CCN(Cc1ccncc1)C2COCC1CC1 (stereo not given) | 35.4 |
| Cc1ccc(CNc2n[nH]c(C)n2)cc1 | 46.6 |
| CC(C)c1cc(C2CCN(C(=O)Cn3cncn3)CC2)[nH]n1 | 17 |
| CC(C)Oc1ncccc1CNC(=O)c1ccccn1 | -48.4 |
| CCS(=O)(=O)N[C@H]1CN(CC(C)(C)N2CCOCC2)C[C@@H]1C1CC1 | 18.5 |
| O=C(CN1CCCC1Cn1cncn1)NCCc1c(F)cccc1F (stereo not given) | 57.2 |
| CC(c1ccncn1)N(C)S(=O)(=O)NCc1ccccc1 (stereo not given) | 4.65 |
| CN1CCc2c(CNc3ncccn3)n[nH]c2C1 | 27.5 |
| NC(=O)CC1CC2(CCNCC2)c2cc(F)ccc21 (stereo not given) | 59.3 |
| Cc1ccccc1C(=O)N1CCCn2nnc(Cn3cccn3)c2C1 | -16.9 |
| Cc1cnc(C(=O)NC(CN2CCCC2=O)c2ccccc2)cn1 (stereo not given) | -15.543 |
| Cc1cc(CSCc2csc(CS(C)(=O)=O)n2)no1 | 19.4 |
| Cc1[nH]c(=O)[nH]c(=O)c1CN1CCCC(CCc2ccccc2F)C1 (stereo not given) | 19.7 |
| CN(C)CCn1c([C@@H]2CCCO2)cc2cccnc21 | 26.8 |
| Cc1ccc(C)c(CSc2nnc(C(N)Cc3ccccc3)o2)c1 (stereo not given) | 43.8 |
| CCNC(=O)[C@@H]1C[C@@H](N)CN1C(=O)C1(c2ccc(OC)cc2)CCCC1 | 9.55 |
| O=C(C[C@@H]1COC[C@H]2CN(C3CCC3)C[C@@H]12)NCc1cccnc1 | 27.5 |
| O=C(c1cc(=O)[nH]c(=O)[nH]1)N1CCCC(CO)(CC2CC2)C1 (stereo not given) | 47.6 |
| Cc1ccc(S(=O)(=O)N2CCCC3(CCCN3S(C)(=O)=O)C2)cc1F (stereo not given) | -21.1 |

| Compound | INHIBITION [%] |
| --- | --- |
| Cc1nc(Cn2c3c(ccc2=O)CCN(CC2CCC2)CC3)cs1 | -18.5 |
| COc1ccc(-c2nc(CCNC(=O)NC3CCC(O)CC3)co2)cc1 (stereo not given) | 50.6 |
| COCCCNC(=O)c1cc(OC)c2ccoc2c1 | -25.7 |
| CCc1nnc(Nc2cccc(C3CCN(C(=O)CNC)CC3)n2)s1 | -17.7 |
| CCCOc1ccc(C(=O)N2CCN3CCNC(=O)C3C2)cc1Cl (stereo not given) | 18.7 |
| CSc1cc2c(cc1NC(=O)NCCn1ccnc1)OCCO2 | 64.6 |
| Cc1cccc(CN2CCC(c3nnsc3S(C)(=O)=O)CC2)c1 | 18.9 |
| CN1CCOC(CNCc2c(Cl)nc3ccccn23)C1 (stereo not given) | -2.43 |
| Cc1ccc(CN2CCCC3(CCN(Cc4ccoc4)CC3)C2)cc1 | 82.8 |
| CN1CC(=O)N(c2cccc(F)c2)CC12CCN(S(=O)(=O)C1CC1)C2 (stereo not given) | 5.44 |
| Cc1cnn(CC2CCCN2C(=O)c2ccc(F)cc2Cl)c1 (stereo not given) | -81.1 |
| CSc1ncccc1C(=O)N1C[C@@H]2CC[C@H]1CN(CC(=O)N(C)C)C2 | 22.8 |
| Fc1cccc(CN2CCC[C@@H](Cn3nnc(-c4ccccn4)n3)C2)c1 | 40.1 |
| CC(C)[C@@H](C)NC1CCN(c2ccc(-n3ccnc3)cc2)CC1 | 16.6 |
| Cc1nnc(N2C[C@H](OCc3ccncc3)[C@H]3OCCC[C@H]32)s1 | 19.5 |
| Cc1ccc(CNc2cc3c(cc2Cl)NC(=O)CO3)cc1C | 56 |
| COc1ccc2c(c1)CCCN(CC(=O)NCC1CCCO1)C2 (stereo not given) | 39.6 |
| CN(C)CCOCc1nnc2n1CCN(Cc1ccoc1)CC2 | 0.618 |
| CCOc1ncccc1NC(=O)N1CCCC(CNC(N)=O)C1 (stereo not given) | 22.8 |
| Cc1c(CN2CCc3[nH]cnc3C2C(=O)O)[nH]c2ccc(F)cc12 (stereo not given) | 1.56 |
| COc1ccc(N(C(=O)c2ccc(C)nc2)C(C)C)cc1F | 38 |
| Cc1nc(C2CCCN(S(C)(=O)=O)C2)sc1Br (stereo not given) | -7.66 |
| CCOC1COC2(CCN(Cc3cccc(C)n3)CC2)C1 (stereo not given) | 25.6 |
| O=C(c1ccncc1)N1CCC2(CC1)CCN(C(=O)c1cccnc1)C2 | 53.9 |
